The values that follow come from PubChem BioAssay (EPA / NIEHS).

Activity calls are given as the source filed them. Rule for the calls: active = hit-call score of the fitted dose curve at least 0.9, where 1 is the maximum; inactive = score below 0.9.

Test [1] can be described thus: ATG_CRE_CIS: Attagene CIS-FACTORIAL HepG2 Assay for human cAMP Responsive Element (CRE) binding protein 3 (AID 2282926). To be noted: HepG2 CRE cis-reporter, Attagene multiplexed mRNA; actives raise or lower the signal. A digest of the protocol: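 We dosed HepG2 cells bearing multiple cis-promoter reporter units for 24 h and measured reporter mRNA by RT-PCR with capillary electrophoresis detection. Bidirectional concentration-response fitting used DMSO as negative control.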

Test [2] has as its target CCAAT/enhancer-binding protein beta (Homo sapiens) (UniProt P17676). Kind of test: ATG_C_EBP_CIS: Attagene CIS-FACTORIAL HepG2 Assay for human CCAAT/Enhancer Binding Protein (C/EBP) beta (AID 2282927). To be noted: HepG2 Attagene cis-factorial transcription factor reporter; actives raise or lower the signal. Summed up:
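Chemical-treated HepG2 cells (24 h) bearing cis-regulated reporter constructs were processed for total RNA, then reverse transcription, PCR amplification, fluorescent primer extension and fragment analysis; gain- and loss-of-signal were fitted against DMSO.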

Test [3] can be described thus: ATG_CMV_CIS: Attagene CIS-FACTORIAL HepG2 Assay for human CMV (Internal Marker) (AID 2282928).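 Note: endpoint acts as a background internal control marker rather than a target.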 To be noted: HepG2 CMV promoter reporter, transcription factor profiling; actives raise or lower the signal. A digest of the protocol:
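HepG2 cells transiently transfected with multiple cis-regulated reporter units; 24 h compound exposure. Reporter mRNA quantified by RT-PCR, 6-FAM primer-extension labeling, HpaI digestion and capillary electrophoresis; bidirectional fitting against DMSO baseline.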

Test [4] in a line: ATG_DR4_LXR_CIS: Attagene CIS-FACTORIAL HepG2 Assay for human Liver X Receptor (LXR), DR4 submotif (AID 2282929). To be noted: HepG2 Attagene DR4 cis-reporter, mRNA transcription; actives raise or lower the signal. Summed up: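 Total RNA from 24 h-treated, MRTU-transfected HepG2 cells underwent reverse transcription, PCR, fluorescent primer extension and restriction digestion before capillary electrophoresis. Both increases and decreases in reporter signal were fitted against DMSO.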

In test [5] the target is Aryl hydrocarbon receptor (Homo sapiens) (UniProt P35869). As to the kind of experiment: ATG_Ahr_CIS: Attagene CIS-FACTORIAL HepG2 Assay for human Aryl Hydrocarbon Receptor (Ahr) (AID 2282930). Conditions: HepG2 AhR cis-factorial reporter transcription; actives raise or lower the signal. Summed up: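 Following 24 h of chemical dosing, transfected HepG2 liver cells with cis-driven reporter units were lysed for RNA; reporter mRNA was quantified via RT-PCR and capillary electrophoresis, and responses fitted bidirectionally from DMSO.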

Test [6] in a line: ATG_AP_1_CIS: Attagene CIS-FACTORIAL HepG2 Assay for human Activator Protein 1 (AP-1) (AID 2282931). Conditions: HepG2 Attagene cis-factorial AP-1 reporter mRNA; actives raise or lower the signal. A digest of the protocol:
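HepG2, transient cis-reporter transfection; 24 h; readout RT-PCR/CE fluorescence; DMSO baseline, gain and loss fitted.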

The nature of test [7]: ATG_AP_2_CIS: Attagene CIS-FACTORIAL HepG2 Assay for human Activator Protein 2 (AP-2) (AID 2282932). Conditions: HepG2 AP-2 cis-reporter, Attagene transcription factor profiling; actives raise or lower the signal. Summed up:
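Bidirectional curve fitting against DMSO was applied to reporter mRNA signals from HepG2 cells 24 h after dosing. Cis-promoter reporter units, transiently transfected, were read by RT-PCR plus capillary electrophoresis.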

Test [8] in a line: ATG_BRE_CIS: Attagene CIS-FACTORIAL HepG2 Assay for human Bone Morphogenetic Protein (BMP) Response Element (BRE) (AID 2282933). To be noted: HepG2 BMP response element reporter, Attagene transcription factor profiling; actives raise or lower the signal. Summed up: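 Multiplexed cis-reporter assay, HepG2, 24 h exposure. mRNA from reporter units quantified via RT-PCR/CE; DMSO baseline; bidirectional curve fit.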

Test [9] deals with Transcription factor E2F1 (Homo sapiens) (UniProt Q01094). Kind of test: ATG_E2F_CIS: Attagene CIS-FACTORIAL HepG2 Assay for human E2F Transcription Factor 1 (AID 2282935). To be noted: HepG2 Attagene cis-reporter, E2F reporter RNA transcripts; actives raise or lower the signal. A digest of the protocol:
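Multiplexed cis-reporter assay: HepG2, transient transfection, 24 h dosing, mRNA quantitation by labeled RT-PCR and CE.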

Test [10] in a line: ATG_E_Box_CIS: Attagene CIS-FACTORIAL HepG2 Assay for human Enhancer Box (E-box) (AID 2282936). To be noted: HepG2 E-box cis-reporter transcription, actives raise or lower the signal. A digest of the protocol:
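Multiplexed CIS reporter system in transiently transfected HepG2 cells measures native transcription factor activity. Reporter RNA after 24 h exposure is profiled by RT-PCR-capillary electrophoresis.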

Test [11] is described as follows: ATG_M_61_CIS: Attagene CIS-FACTORIAL HepG2 Assay for M61 Transcription Factor (Internal Marker) (AID 2282937). Conditions: HepG2 Attagene CIS-FACTORIAL M61 internal marker reporter; actives raise or lower the signal. Summed up:
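Transfect HepG2 with MRTUs; dose 24 h; isolate RNA; reverse-transcribe with DNase I treatment; PCR-amplify, FAM-label and cut with HpaI for 2 h at 37 C; resolve by CE. Bidirectional fitting against DMSO.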

Test [12] is described as follows: ATG_EGR_CIS: Attagene CIS-FACTORIAL HepG2 Assay for human Early Growth Response 1 (EGR1) (AID 2282938). To be noted: HepG2 Attagene CIS-FACTORIAL EGR reporter mRNA; actives raise or lower the signal. Summed up: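 After a 24 h treatment of transiently transfected HepG2 cells, total RNA was reverse-transcribed and reporter sequences PCR-amplified, labelled and run on capillary electrophoresis. Reporters sit under cis-regulatory promoters sensing endogenous factors.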

The target in test [13] is Retinoic acid receptor alpha (Homo sapiens) (UniProt P10276). As to the kind of experiment: ATG_DR5_RAR_CIS: Attagene CIS-FACTORIAL HepG2 Assay for human Retinoic Acid Receptor Alpha (RARE), DR5 submotif (AID 2282934). Conditions: HepG2 Attagene cis-factorial RARE DR5 reporter, mRNA; actives raise or lower the signal. Summed up: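 Transfected HepG2 reporter cells are exposed to chemicals for 24 h. Then RNA is extracted and the DR5 element reporter transcript is measured by RT-PCR and capillary electrophoresis, with bidirectional curve fitting relative to DMSO.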
Retinoic acid receptor alpha (Homo sapiens), sequence (P10276 whole entry, looked up): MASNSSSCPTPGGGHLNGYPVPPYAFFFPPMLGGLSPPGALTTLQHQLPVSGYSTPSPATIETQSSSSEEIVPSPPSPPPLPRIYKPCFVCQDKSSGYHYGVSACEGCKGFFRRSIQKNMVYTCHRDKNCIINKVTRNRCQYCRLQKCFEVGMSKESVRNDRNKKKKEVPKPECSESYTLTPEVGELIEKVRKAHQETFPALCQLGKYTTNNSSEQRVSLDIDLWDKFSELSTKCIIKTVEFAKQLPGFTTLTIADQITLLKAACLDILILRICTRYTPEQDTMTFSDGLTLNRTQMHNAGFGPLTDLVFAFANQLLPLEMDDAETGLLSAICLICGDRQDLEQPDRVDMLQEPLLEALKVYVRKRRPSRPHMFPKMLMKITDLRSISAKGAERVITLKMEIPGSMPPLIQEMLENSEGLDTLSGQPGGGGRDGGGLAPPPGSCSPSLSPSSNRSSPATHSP

Transcription factor E2F1 (Homo sapiens), sequence (Q01094 whole entry, looked up): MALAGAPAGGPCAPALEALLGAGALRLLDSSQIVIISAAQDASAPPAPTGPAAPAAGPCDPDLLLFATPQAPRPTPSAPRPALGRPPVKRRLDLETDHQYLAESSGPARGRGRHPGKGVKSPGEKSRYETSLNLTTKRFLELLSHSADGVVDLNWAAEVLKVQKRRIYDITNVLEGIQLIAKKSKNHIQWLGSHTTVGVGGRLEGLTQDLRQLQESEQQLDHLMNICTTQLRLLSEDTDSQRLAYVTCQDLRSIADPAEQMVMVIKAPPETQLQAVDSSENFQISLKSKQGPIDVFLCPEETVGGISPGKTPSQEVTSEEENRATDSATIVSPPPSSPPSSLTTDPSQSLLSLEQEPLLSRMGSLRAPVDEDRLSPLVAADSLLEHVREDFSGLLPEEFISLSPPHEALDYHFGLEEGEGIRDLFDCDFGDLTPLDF
CCAAT/enhancer-binding protein beta (Homo sapiens), sequence (P17676 whole entry, looked up, the tested form may be a part): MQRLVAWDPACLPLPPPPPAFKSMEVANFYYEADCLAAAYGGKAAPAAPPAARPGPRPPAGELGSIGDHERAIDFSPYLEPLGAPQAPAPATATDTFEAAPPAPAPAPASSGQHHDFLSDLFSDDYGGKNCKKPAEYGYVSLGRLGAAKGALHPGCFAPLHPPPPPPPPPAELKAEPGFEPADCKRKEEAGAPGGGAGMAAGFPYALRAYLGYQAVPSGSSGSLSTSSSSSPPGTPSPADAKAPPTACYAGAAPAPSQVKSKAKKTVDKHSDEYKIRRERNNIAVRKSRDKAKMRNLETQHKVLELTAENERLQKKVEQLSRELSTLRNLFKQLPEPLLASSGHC
Aryl hydrocarbon receptor (Homo sapiens), sequence (P35869 whole entry, looked up): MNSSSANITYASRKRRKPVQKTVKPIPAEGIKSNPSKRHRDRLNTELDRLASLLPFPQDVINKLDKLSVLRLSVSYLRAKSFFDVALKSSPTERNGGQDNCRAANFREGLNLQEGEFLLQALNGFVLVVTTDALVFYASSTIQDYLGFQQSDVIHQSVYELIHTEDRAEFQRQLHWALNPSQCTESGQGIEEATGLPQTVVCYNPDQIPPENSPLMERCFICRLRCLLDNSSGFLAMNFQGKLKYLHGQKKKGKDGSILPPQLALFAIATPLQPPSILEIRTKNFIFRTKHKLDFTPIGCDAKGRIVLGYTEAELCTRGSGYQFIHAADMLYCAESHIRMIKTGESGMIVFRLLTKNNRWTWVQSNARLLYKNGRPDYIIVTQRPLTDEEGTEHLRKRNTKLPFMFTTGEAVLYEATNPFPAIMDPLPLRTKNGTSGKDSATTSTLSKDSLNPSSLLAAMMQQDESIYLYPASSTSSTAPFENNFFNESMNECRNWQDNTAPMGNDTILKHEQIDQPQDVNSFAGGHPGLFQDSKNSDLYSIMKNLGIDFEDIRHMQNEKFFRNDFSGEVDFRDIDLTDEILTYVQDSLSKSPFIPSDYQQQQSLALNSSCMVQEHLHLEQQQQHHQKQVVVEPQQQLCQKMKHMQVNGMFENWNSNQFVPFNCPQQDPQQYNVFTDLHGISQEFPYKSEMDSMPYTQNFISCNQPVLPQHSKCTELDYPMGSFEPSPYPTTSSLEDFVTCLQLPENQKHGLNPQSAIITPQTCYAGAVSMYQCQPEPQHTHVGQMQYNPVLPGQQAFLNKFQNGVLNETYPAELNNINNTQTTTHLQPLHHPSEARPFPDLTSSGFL

On to `C[N+](C)(C)Cc1ccccc1`, for which the outcome in test [1], in test [2], in test [3], in [4], in test [5] and in [6] was inactive. Moreover, the compound was classed as inactive in test [7], in test [8], in [9], in test [10], in test [11] and in [12].
For `CCC[CH2][Sn]([CH2]CCC)([CH2]CCC)[CH2]CCC`, the result in test [1], in [3], in [5], in test [9] and in test [11] was inactive. Moreover, the AC50 is 5.44 µM (active) in test [2]; 3.31 µM (active) in test [4]; 7.55 µM (active) in test [6]; 19.1 µM (active) in test [7]; 5.89 µM (active) in [8]; 14 µM (active) in [10]. Also, the AC50 in [12] is 5.14 µM (active).
Consider `CC(C)(COCC1CO1)COCC1CO1` (stereo not drawn), for which the outcome in [1], in [2], in [3], in [4], in test [5] and in test [6] was inactive. For the same compound, the call in test [7], in test [8], in [13], in test [11] and in test [12] was inactive.
On to `Oc1c(Br)cc(Br)cc1Br`, for which the outcome in test [1], in test [2], in test [3], in test [4], in test [7] and in test [9] was inactive. Further, the call in test [11] was inactive. Moreover, the AC50 in test [5] is 49.5 µM (active); in [6], 27.7 µM (active); in test [8], 126 µM (active); in test [10], 30.4 µM (active); in [12], 31.9 µM (active).
`N#Cc1ccccc1Cl`: the outcome in test [1], in test [2], in [3], in [4], in [5] and in test [6] was inactive. Besides, the outcome in test [7], in [8], in [9], in test [10], in test [11] and in test [12] was inactive.
In the case of `C=CC(=O)OCC(COC(=O)C=C)(COC(=O)C=C)COC(=O)C=C`, the compound was called inactive in test [1], in test [2], in test [5], in [8], in test [9] and in [11]. The AC50 in test [3] was 8.92 µM (active); in [4], 3.12 µM (active); in test [6], 33.4 µM (active); in test [7], 33.4 µM (active); in test [10], 7.14 µM (active); in [12] it was 8.31 µM (active).
`CCN(N=O)C(N)=O`: the call in test [1], in test [2], in test [3], in [4], in test [5] and in test [6] was inactive. The call in test [7], in test [8], in test [13], in test [10], in test [11] and in [12] was inactive.
As for `CC(=O)CN(CC(C)=O)N=O`, the call in test [1], in test [2], in [3], in test [4], in [5] and in test [6] was inactive. The outcome in test [7], in test [8], in [13], in test [11] and in test [12] was inactive.
Consider `CN(C1CCCCC1)C1CCCCC1`, for which the result in test [1], in test [2], in test [3], in test [4], in [5] and in test [6] was inactive. Also, the outcome in test [7], in test [8], in [13], in test [10], in test [11] and in test [12] was inactive.
Consider `O=c1nc(O)n(Cl)c(=O)n1Cl`, for which the outcome in test [1], in test [2], in test [3], in test [4], in test [5] and in test [6] was inactive. The compound was called inactive in test [7], in [8], in test [9], in test [10], in [11] and in test [12].

As a reminder, the AC50 is the concentration at which the activity in the assay is half-maximal.
